Where “and” joins values, the source holds several entries; their conditions need not be identical. Equal entries are not always repeated. This is part of a sample that, as a whole, favours compounds with a hit. Of some 83,000 tested, about 20% had one in any assay.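 Cell lines were cultured in 96-well plates, exposed to a single compound concentration, and assessed for percent growth 48 hours later.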 Calls of active or inactive are those of the source. The calls were made as follows: active = growth percent below 10; inactive = the rest.

Among the test systems are MOLT-4 leukemia; SR leukemia; RPMI-8226 leukemia; OVCAR-8 ovarian; OVCAR-5 ovarian; SK-OV-3 ovarian; IGROV1 ovarian; OVCAR-3 ovarian; HS 578T breast; NCI/ADR-RES ovarian; T-47D breast; BT-549 breast; MDA-MB-435 melanoma; SW-620 colon; MCF7 breast; HCT-116 colon; HCC-2998 colon; KM12 colon; OVCAR-4 ovarian.
What all share (assay): NCI-60 one-dose screen, 48 h (100 = growth as untreated, 0 = no growth, -100 = all killed)
Conditions in all cases: 10 µM unless noted

Regarding `N#CCC(=O)c1ccccc1`, the growth in the assay with MOLT-4 leukemia is 95.2% (inactive); in the assay with SR leukemia, 107% (inactive); in the assay on RPMI-8226 leukemia it was 108% (inactive); in the assay with OVCAR-8 ovarian, 96.5% (inactive); with OVCAR-5 ovarian, 105% (inactive); in the assay with SK-OV-3 ovarian it was 105% (inactive). The growth with IGROV1 ovarian is 104% (inactive); with OVCAR-3 ovarian it was 102% (inactive); in the assay with HS 578T breast it was 107% (inactive); in the assay with NCI/ADR-RES ovarian, 104% (inactive); in the assay on T-47D breast, 99.4% (inactive); with BT-549 breast, 116% (inactive). Further, the growth with MDA-MB-435 melanoma is 101% (inactive); in the assay with SW-620 colon it was 97.6% (inactive); in the assay on MCF7 breast, 92.6% (inactive); with HCT-116 colon it was 107% (inactive); with HCC-2998 colon, 71.2% (inactive); in the assay with KM12 colon it was 90.8% (inactive).
Turning to `Oc1cc(Cl)ccc1Oc1ccc(Cl)cc1Cl`, the growth with MOLT-4 leukemia is 5.71% (active); in the assay with SR leukemia, 3.21% (active); in the assay on RPMI-8226 leukemia, 9.47% (active); with OVCAR-8 ovarian, 10.7% (inactive); in the assay on OVCAR-5 ovarian it was 86.2% (inactive); with SK-OV-3 ovarian, 89.2% (inactive). For the same compound, the growth is 52.4% (inactive) with IGROV1 ovarian; 7.74% (active) in the assay on NCI/ADR-RES ovarian; 17.9% (inactive) in the assay on T-47D breast; 8.8% (active) with BT-549 breast; 15.1% (inactive) in the assay with MDA-MB-435 melanoma; 21% (inactive) in the assay with SW-620 colon. Also, the growth with MCF7 breast was 19.3% (inactive); with HCT-116 colon it was 6.58% (active); in the assay with HCC-2998 colon, 105% (inactive); in the assay on KM12 colon, 21.9% (inactive).
On to `C[N+]1(CC#CC[N+]2(C)CCCC2)CCCC1`, for which the growth in the assay with MOLT-4 leukemia was 103% (inactive); with SR leukemia, 96.7% (inactive); in the assay on RPMI-8226 leukemia it was 109% (inactive); with OVCAR-8 ovarian, 111% (inactive); with OVCAR-5 ovarian, 101% (inactive); in the assay on SK-OV-3 ovarian it was 98.3% (inactive). Besides, the growth is 105% (inactive) in the assay on IGROV1 ovarian; 102% (inactive) with OVCAR-3 ovarian; 107% (inactive) with HS 578T breast; 102% (inactive) with NCI/ADR-RES ovarian; 108% (inactive) in the assay on T-47D breast; 101% (inactive) in the assay with BT-549 breast. Also, the growth was 104% (inactive) in the assay on MDA-MB-435 melanoma; 107% (inactive) in the assay with SW-620 colon; 95.5% (inactive) in the assay on MCF7 breast; 98.4% (inactive) with HCT-116 colon; 110% (inactive) in the assay on HCC-2998 colon; 102% (inactive) in the assay with KM12 colon.
In the case of `C(=NC1CCCCC1)=NC1CCCCC1`, the growth in the assay on MOLT-4 leukemia was 101% (inactive) and 86.1% (inactive); in the assay with SR leukemia, 89.5% (inactive) and 83.7% (inactive); in the assay with RPMI-8226 leukemia, 97.6% (inactive) and 50% (inactive); with OVCAR-8 ovarian, 124% (inactive) and 77.4% (inactive); in the assay on OVCAR-5 ovarian, 89.7% (inactive) and 90.7% (inactive); in the assay on SK-OV-3 ovarian it was 109% (inactive) and 91.6% (inactive). Also, the growth in the assay on IGROV1 ovarian is 108% (inactive) and 88.4% (inactive); with OVCAR-3 ovarian, 117% (inactive) and 73% (inactive); in the assay on HS 578T breast it was 91.8% (inactive); with NCI/ADR-RES ovarian, 111% (inactive) and 75.5% (inactive); in the assay on T-47D breast, 104% (inactive) and 14.6% (inactive); with BT-549 breast it was 113% (inactive) and 91.1% (inactive). The growth with MDA-MB-435 melanoma is 101% (inactive) and 88.4% (inactive); in the assay with MCF7 breast it was 100% (inactive) and 87.2% (inactive); in the assay with HCT-116 colon it was 93.6% (inactive) and 81.4% (inactive); in the assay with HCC-2998 colon it was 105% (inactive) and 87.7% (inactive); in the assay on KM12 colon, 109% (inactive) and 95.7% (inactive).
In the case of `C=CCOC(=O)C(Br)CC` (configuration not stated), the growth with MOLT-4 leukemia was 102% (inactive); in the assay on SR leukemia, 100% (inactive); with RPMI-8226 leukemia, 112% (inactive); in the assay with OVCAR-8 ovarian, 106% (inactive); in the assay on OVCAR-5 ovarian it was 113% (inactive); in the assay with SK-OV-3 ovarian, 105% (inactive). Further, the growth was 115% (inactive) in the assay with IGROV1 ovarian; 105% (inactive) with OVCAR-3 ovarian; 104% (inactive) with HS 578T breast; 107% (inactive) with NCI/ADR-RES ovarian; 95.8% (inactive) with T-47D breast; 111% (inactive) with BT-549 breast. The growth in the assay with MDA-MB-435 melanoma was 109% (inactive); with SW-620 colon, 104% (inactive); in the assay on MCF7 breast, 103% (inactive); in the assay with HCT-116 colon, 104% (inactive); with HCC-2998 colon, 101% (inactive); in the assay with KM12 colon, 112% (inactive).
Turning to `COc1cc2c(c(OC)c1OC)-c1ccc(O)cc1[C@@H](NC(C)=O)CC2`, the growth is 15.1% (inactive) and -4.87% (active) with SR leukemia; 25% (inactive) and -17.7% (active) with RPMI-8226 leukemia; 15.7% (inactive) and 11.1% (inactive) with OVCAR-8 ovarian; 33.2% (inactive) and 41.1% (inactive) in the assay on OVCAR-5 ovarian; 19.3% (inactive) in the assay with OVCAR-4 ovarian; 8.01% (active) and 6.47% (active) with SK-OV-3 ovarian. Also, the growth is -24.2% (active) and 8.32% (active) in the assay with IGROV1 ovarian; -39.1% (active) and -30.9% (active) with OVCAR-3 ovarian; 50.4% (inactive) and 29.5% (inactive) in the assay on HS 578T breast; 11.1% (inactive) and -2.64% (active) in the assay on NCI/ADR-RES ovarian; 56.4% (inactive) and 64% (inactive) in the assay on T-47D breast; 8.27% (active) in the assay with BT-549 breast. For the same compound, the growth in the assay on MDA-MB-435 melanoma is -27.7% (active) and -47.4% (active); with SW-620 colon, 21.9% (inactive) and 20.7% (inactive); in the assay with MCF7 breast, 15.1% (inactive) and 6.46% (active); with HCT-116 colon, 6.62% (active) and 4.98% (active); in the assay with HCC-2998 colon it was 11.5% (inactive) and 8.19% (active); with KM12 colon it was -17.3% (active) and -32.3% (active).
Regarding `C[C@]12CCC3[C@@H](C[C@@H]4SC(Nc5ccccc5)=N[C@@]45CC(=O)CC[C@]35C)[C@@H]1CCC2=O` (some centres not stated), the growth is -5.37% (active) in the assay with SR leukemia; -14.8% (active) in the assay with RPMI-8226 leukemia; -5.35% (active) in the assay with OVCAR-8 ovarian; 31.2% (inactive) in the assay with OVCAR-5 ovarian; 31.7% (inactive) in the assay with OVCAR-4 ovarian; 56.9% (inactive) with SK-OV-3 ovarian. Moreover, the growth was -11.3% (active) in the assay with IGROV1 ovarian; -9.98% (active) with OVCAR-3 ovarian; 41% (inactive) in the assay with HS 578T breast; 9.86% (active) with NCI/ADR-RES ovarian; -27.4% (active) with T-47D breast; -19.9% (active) with BT-549 breast. Also, the growth was 1.11% (active) in the assay on MDA-MB-435 melanoma; -17.9% (active) in the assay with SW-620 colon; 15.4% (inactive) in the assay on MCF7 breast; -85.5% (active) with HCT-116 colon; 23.2% (inactive) in the assay with KM12 colon.

The record behind these values is PubChem BioAssay (NCI).
